According to the OligoGym collection:

biological target: PCDH11X; experiment: pooled miR-30 sensor sort-seq; sequence = guide strand; settings: shRNA
Also: reference of the scale not given here.

Sequence | sensor-assay potency score (higher = more potent)
TTTTCTGGCATTTCTTCTCGGA | -0.435
TTGTAGGACTACATACATCATA | -0.797
TTCAGTGCTTTTGCGCACCAGT | -0.711
TAACTACTTTGATTGAACGTAT | -0.315
AATAGTGACAAAATTAAGCAGC | -0.804
TTAAGCAGCAAGTTCTTAGGGG | 0.683
TGTATCAGTAACACTCACTTGC | 0.683
ATCAGTAACACTCACTTGCAAA | -1.63
TTTACTTTCATCACGTAGGTAT | 0.803
TTGAACTGCATAGCAGTTGTCA | -0.535
TTGATCTTAGCATTAGGCCCAC | -0.682

biological target: PCDHA4; experiment: as above; settings: shRNA

Sequence | sensor-assay potency score (higher = more potent)
TCTACTTCCACAATAACTCTAC | 0.0889
TTTGTCGGACACGCTGATCAGG | -0.74
TTTTCTAGTAATCTCACCTTAT | -0.448
TATCGTTGTTGTCTTCTACTTC | 0.366
TTAAGTTTAATTACCAATGTTC | -0.347
TTGGATTTCACATTTGGCGAAA | -0.705
TCTCTGTCTAAAGATTTCCGTA | -0.816
ATGTCTTTGTCGGACACGCTGA | -1.17
